Assay outcomes deposited in PubChem by several laboratories.
Sampled rows, rich in hits. Any-hit rate of the full collection: about 2.1%.
PLCg1 inh: PLC-gamma1 enzyme inhibitors, primary screen, biochemical, fluorescence, purified enzyme; 1-phosphatidylinositol 4,5-bisphosphate phosphodiesterase gamma-1 (Homo sapiens), P19174; fluorogenic substrate; inhibition, % at 12.2 µM; 0.84% of 370,000 active; in the data active = inhibition above about 9.5%
ADAM17 inh: ADAM17 inhibitors, primary screen, biochemical, QFRET. AID 720648, 2013. Disintegrin and metalloproteinase domain-containing protein 17 (Homo sapiens), P78536. inhibition, % at 6.95 µM. 0.83% of 370,000 active. recombinant ADAM17, EDANS/DABCYL FRET peptide cleavage;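 active = inhibition above the mean of compounds lying between control limits plus 3 SD, set per campaign, cut at about 8.5% in these data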;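 also: 0% = DMSO-only wells as the low control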
Rce1 inh: yeast Rce1p protease inhibitors, primary screen, biochemical, fluorescence, cell-free homogeneous. yeast membranes, quenched prenylated peptide cleavage fluorescence. 0.27% of 290,000 active. CAAX prenyl protease 2 (Saccharomyces cerevisiae (strain ATCC 204508 / S288c)), Q03530. AID 2563, 2010. calls only;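 active = fall in fluorescence gain of 50% or more versus controls, with final raw signal at or below 3038400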;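 also: plate controls were neutral control wells for no effect and wells lacking membranes for full effect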
ADAM10 inh: human ADAM10 inhibitors, primary screen, biochemical, QFRET, HTS. Disintegrin and metalloproteinase domain-containing protein 10 (Homo sapiens), O14672. recombinant ADAM10, EDANS/DABCYL FRET peptide cleavage, 3 h. inhibition, % at 7 µM. 0.62% of 370,000 active;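 active = inhibition above a per-campaign cutoff equal to the mean of compounds falling between control-based bounds plus 3 SD, cut at about 20% in these data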;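 also: 0% = DMSO wells while the 100% control is not disclosed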
PLCb3 inh: human PLC-beta3 inhibitors, primary screen, biochemical, fluorescence. 0.18% of 370,000 active. inhibition, % at 12.2 µM. AID 720704, 2013. Purified PLC-beta3, fluorogenic substrate; in the data active = inhibition above about 11%;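 also: 0% = median of compound wells on plate and 100% = full blocker control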
Target sequence (Q01970 whole entry, looked up): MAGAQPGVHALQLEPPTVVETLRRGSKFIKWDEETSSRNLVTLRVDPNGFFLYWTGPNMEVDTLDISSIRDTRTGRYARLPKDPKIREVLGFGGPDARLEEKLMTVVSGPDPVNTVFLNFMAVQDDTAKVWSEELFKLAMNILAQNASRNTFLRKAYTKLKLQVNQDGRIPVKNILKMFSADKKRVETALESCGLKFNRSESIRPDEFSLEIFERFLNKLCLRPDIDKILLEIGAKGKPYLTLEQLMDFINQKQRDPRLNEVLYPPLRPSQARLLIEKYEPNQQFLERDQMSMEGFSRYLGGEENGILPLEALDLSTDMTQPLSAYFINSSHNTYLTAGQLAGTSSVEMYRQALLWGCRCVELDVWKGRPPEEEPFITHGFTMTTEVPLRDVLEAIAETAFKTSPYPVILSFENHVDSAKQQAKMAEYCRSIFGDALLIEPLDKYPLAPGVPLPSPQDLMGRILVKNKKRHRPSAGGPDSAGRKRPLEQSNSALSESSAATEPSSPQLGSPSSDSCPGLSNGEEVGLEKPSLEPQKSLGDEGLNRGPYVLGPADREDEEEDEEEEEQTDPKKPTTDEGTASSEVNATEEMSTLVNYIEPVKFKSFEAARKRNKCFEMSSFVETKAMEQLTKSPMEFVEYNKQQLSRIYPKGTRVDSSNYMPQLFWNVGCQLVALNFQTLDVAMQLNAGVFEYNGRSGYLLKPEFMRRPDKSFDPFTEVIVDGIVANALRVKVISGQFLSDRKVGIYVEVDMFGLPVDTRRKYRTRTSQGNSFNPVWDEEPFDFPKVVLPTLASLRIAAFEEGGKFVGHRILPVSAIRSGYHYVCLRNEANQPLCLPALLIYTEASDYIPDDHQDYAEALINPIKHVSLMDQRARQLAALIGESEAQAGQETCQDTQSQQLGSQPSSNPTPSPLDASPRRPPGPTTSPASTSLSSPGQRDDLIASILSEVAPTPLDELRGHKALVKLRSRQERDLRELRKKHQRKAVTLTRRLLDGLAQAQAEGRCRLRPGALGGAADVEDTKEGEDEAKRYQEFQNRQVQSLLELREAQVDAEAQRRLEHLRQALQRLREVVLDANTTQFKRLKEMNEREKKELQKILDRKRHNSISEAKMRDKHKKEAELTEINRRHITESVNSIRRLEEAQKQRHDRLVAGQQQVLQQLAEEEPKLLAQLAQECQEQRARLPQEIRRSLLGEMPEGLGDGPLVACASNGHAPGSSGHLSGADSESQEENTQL
ADAM10 confirm: human ADAM10 inhibitors, confirmation, biochemical, QFRET, triplicate; shares compounds with ADAM10 inh; ADAM10 QFRET peptide cleavage, EDANS fluorescence; inhibition, % at 6.95 µM; 1% of 2,100 active; AID 743208, 2013;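 active = inhibition above about 20% chosen separately for each screening run, limit read from the data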;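 also: 0% = DMSO wells and 100% = marimastat wells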
ADAM17 counter: ADAM17 inhibitors, counter-screen for ADAM10 exosite inhibitor project, biochemical, QFRET, high throughput | shares compounds with ADAM10 inh | ADAM17 QFRET peptide cleavage, EDANS fluorescence | inhibition, % at 6.95 µM | 0.5% of 2,100 active | AID 743214, 2013;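 active = mean triplicate inhibition above the solvent-only control wells' mean plus 3 SD, cut at about 12% in these data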;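 also: 0% = DMSO wells and 100% = marimastat wells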
ADAM10 ctr: ADAM10 inhibitors, counter-screen for ADAM17 exosite inhibitor project, biochemical, FRET, human ADAM10; recombinant ADAM10, EDANS/DABCYL FRET peptide cleavage, 3 h; inhibition, % at 6.95 µM; shares compounds with ADAM17 inh; AID 743256, 2014; 47% of 2,900 active;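 active = mean inhibition over the triplicate runs exceeds the activity threshold set in the earlier primary screen, cut at about 20% in these data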;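 also: 0% = DMSO wells and 100% = marimastat wells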
ADAM17 confirm: ADAM17 inhibitors, hit retest, confirmation, biochemical, QFRET peptide cleavage; shares compounds with ADAM17 inh; recombinant ADAM17, EDANS/DABCYL QFRET peptide cleavage; inhibition, % at 6.95 µM; 65% of 2,900 active;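 active = mean inhibition across replicates above the hit cutoff set in the primary screen, cut at about 8.5% in these data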;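 also: 0% = DMSO wells and 100% = marimastat wells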
An asterisk follows results filed as active; i = inactive; / = no result shown.

SMILES | PLCg1 inh | ADAM17 inh | Rce1 inh | ADAM10 inh | PLCb3 inh | ADAM10 confirm | ADAM17 counter | ADAM10 ctr | ADAM17 confirm
COc1ccc(Cl)cc1Cn1c(C)c(C(=O)NCc2ccc(F)cc2)sc1=O | 4 | 11* | / | 27* | 2 | 2 | 1 | 12 | 5
O=C(NCCC(=O)N1CCC2(CC1)NCCc1[nH]cnc12)c1ccc(F)c(F)c1 | 0 | -1 | i | -4 | -6 | / | / | / | /
CCCCCCn1c(=O)n2n(c1=O)[C@@H]1CN(S(=O)(=O)c3ccc(C)cc3)C[C@]1(O)[C@@H](OC(=O)NCc1ccccc1)C2 | 0 | 9.9* | / | 22* | 3 | 4 | 1 | 33* | 16*
COc1ccc(CN(C(=O)c2snc(C(N)=O)c2N)C(C(=O)NC2CCCC2)c2ccc(OC)c(OC)c2)cc1 (configuration not stated) | -42 | -34 | i | -101 | -58 | / | / | / | /
Cc1ccc(S(=O)(=O)Nc2ccc(C(OC(=O)c3ccccc3[N+](=O)[O-])(C(F)(F)F)C(F)(F)F)cc2)cc1 | 3 | 10* | i | 22* | 8 | 4 | 2 | 47* | 27*
c1ccc(Cn2ccc3ccc(-c4ccc5ccn(Cc6cccc(-c7ccsc7)c6)c5c4)cc32)cc1 | -32 | -12 | / | -24 | -46 | / | / | / | /
CCOC(=O)c1sc(NC(=O)CSc2n[nH]c(CC(C)C)n2)nc1C | 7 | 8.8* | i | 27* | 8 | 0 | 0 | 5 | -2
O=C(NCn1cnccc1=O)c1ccccc1 | 1 | -2 | i | 2 | 0 | / | / | / | /
Nc1c(-c2ccccc2)c(CSc2nc3ccccc3[nH]2)nn1-c1cccc(Cl)c1 | 0 | 2 | i | -1 | -1 | / | / | / | /
NC(=O)CC(NC(=O)c1ccc(Br)cc1)c1ccc(N2CCCCCC2)c([N+](=O)[O-])c1 (configuration not stated) | 8 | 12* | i | 22* | 7 | 3 | 1 | 10 | 5
CC1=C(C(=O)Nc2ccccn2)C(c2ccc(Cl)cc2)NC(=S)N1 (configuration not stated) | 0 | -4 | i | -10 | 3 | / | / | / | /
O=C(NC(=S)NCc1cccnc1)c1ccc([N+](=O)[O-])cc1 | -2 | -1 | i | -5 | 2 | / | / | / | /
O=C(OC(c1ccc(NS(=O)(=O)c2ccccc2)cc1)(C(F)(F)F)C(F)(F)F)c1ccccc1 | 2 | 13* | i | 32* | 3 | 4 | 2 | 36* | 18*
CCOC(=O)NC(NC(=S)Nc1ccc(OCC)cc1)C(Cl)(Cl)Cl (configuration not stated) | 2 | 0 | i | -2 | 0 | / | / | / | /
OC(c1ccccc1)(c1nc(-c2cccc(F)c2)cs1)C(F)(F)F (configuration not stated) | -1 | 12* | / | 33* | -2 | 8 | 2 | 39* | 18*
Cc1nn(CC(=O)Nc2ccc(S(N)(=O)=O)cc2)c(=O)c2ccccc12 | 2 | -4 | i | -1 | 0 | / | / | / | /
COc1ccc(CCN2C(=O)c3[nH]nc(-c4ccccc4O)c3C2c2cccc(Cl)c2)cc1 (configuration not stated) | 4 | 14* | i | 36* | -2 | 11 | 5 | 41* | 17*
O=S(=O)(Nc1ccc(C(O)(C(F)(F)F)C(F)(F)F)cc1)c1cccc2ccccc12 | -2 | 11* | / | 34* | -2 | 0 | 0 | 40* | 21*
O=C(OC(C(=O)Nc1cccc(C(F)(F)F)c1)c1ccccc1)C1CCCCC1 (configuration not stated) | 2 | 12* | / | 25* | 3 | 9 | 3 | 20* | 13*
Cc1ccccc1-n1c(SCC(=O)N/N=C/c2c(C)nn(-c3ccccc3)c2C)nc2ccccc2c1=O | 4 | 11* | i | 21* | 2 | 7 | 2 | 33* | 16*
Cc1ccc(N2CC(C(=O)NCc3nnnn3-c3ccc(C)c(C)c3)CC2=O)cc1 (configuration not stated) | 1 | 5 | i | -9 | -10 | / | / | / | /
COc1ccc(NC(=O)C2CC(=O)N(c3ccccc3F)C2)cc1S(=O)(=O)N1CCCCC1 (configuration not stated) | 1 | -2 | / | 1 | 2 | / | / | / | /
Cc1ccccc1S(=O)(=O)Cc1ccc(C(=O)N2CCN(c3cccc(C)c3C)CC2)o1 | 8 | 9.0* | i | 22* | -3 | 5 | 1 | 18 | 12*
COC(=O)[C@]12C[C@H](CC(=O)NCc3ccc(OC)c(OC)c3)C(=O)N(Cc3cccc4ccccc34)C1=C[C@H](C(C)(C)C)O[C@@H]2C | 3 | 8.8* | / | 20* | 5 | 7 | 3 | 29* | 22*
CC(C)NC(=O)N(C)C[C@H]1Oc2ccc(NC(=O)Nc3ccccc3)cc2C(=O)N([C@H](C)CO)C[C@@H]1C | 3 | 0 | / | -6 | 2 | / | / | / | /
CCc1cccc(CC)c1NC(=O)COC(=O)CC1c2ccccc2CCN1S(=O)(=O)c1ccc(F)cc1 (configuration not stated) | 8 | 14* | i | 23* | 7 | 2 | 0 | 6 | 2
COc1cc(/C=C2\SC(=Nc3ccccc3)N(CCc3c[nH]c4ccccc34)C2=O)ccc1OC(C)C(=O)O (configuration not stated) | 0 | -2 | i | -4 | -2 | / | / | / | /
Cc1ccccc1NC(=O)Cc1nc(COC(=O)c2ccc([N+](=O)[O-])cc2)cs1 | -1 | -3 | / | -8 | -8 | / | / | / | /
